# Experimental data published in PubChem BioAssay (EPA / NIEHS).
# Values joined by “and” are separate entries in the source; they are usually repeats but may differ in a detail not shown here. Equal values may be shown once. Records with an inconclusive call do not appear. A structure can be active in one record and inactive in another. Active and inactive are the calls of the source. How the source made its calls, unless noted: active means hit-call score of the fitted dose curve at least 0.9, where 1 is the maximum; inactive means score below 0.9.
# Columns and labels:
# [1] = read-out: CD69, CD69 (gene 969); assay: BSK_LPS_CD69: BioMAP Diversity Plus: LPS Assay for CD69 Biomarker Activity (AID 2284303); conditions: primary human HUVEC with PBMC
# How it was run: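 Human umbilical vein endothelial cells co-cultured with PBMC under LPS stimulation, chemical exposure 24 h; cell-surface CD69 measured by ELISA and fitted in the positive direction versus DMSO.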
# [2] = IUF_NPC2b_neuronal_migration_120hr: Leibniz Research Institute for Environmental Medicine (IUF) 120-hour Neural Progenitor Cell Migration Assay for Neuron Migration (NPC2b) (AID 2284300)
# How it was run: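 TUBB3-positive neurons are imaged after 120 h of differentiation, and their mean distance from the sphere edge is normalised to radial glia migration. Single 0.3 mm fetal hNPC spheres on poly-D-lysine/laminin received 7 compound concentrations, ≤0.1% DMSO, refreshed at day 3.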
# [3] = IUF_NPC3_neuronal_differentiation_120hr: Leibniz Research Institute for Environmental Medicine (IUF) 120-hour Neuronal Differentiation Assay (NPC3) (AID 2284301)
# How it was run: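 Single 0.3 mm neurospheres from human fetal cortex were plated in differentiation medium containing test compound. Medium was half-replaced on day 3. After 120 h cells were fixed, immunostained and imaged, and neuronal fraction was scored against DMSO control.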
# [4] = IUF_NPC4_neurite_length_120hr: Leibniz Research Institute for Environmental Medicine (IUF) 120-hour Neuronal Morphology Assay for Neurite Length (NPC4) (AID 2284302)
# How it was run: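 Read-out is mean neurite length in µm of TUBB3-positive neurons, skeletonized from high-content fluorescence images after 120 h. Single 0.3 mm primary human neural progenitor spheres differentiated on poly-D-lysine/laminin under continuous compound exposure; DMSO was baseline.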
# [5] = IUF_NPC5_oligodendrocyte_differentiation_120hr: Leibniz Research Institute for Environmental Medicine (IUF) 120-hour Oligodendrocyte Differentiation Assay (NPC5) (AID 2284304; active means hit-call score of the fitted dose curve at least 0.9, where 1 is the maximum;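 further: primary human fetal neural progenitor spheres plated to migrate and differentiate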)
# How it was run: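 Oligodendrocyte differentiation scored as O4-positive cells, found by CNN image analysis, as percent of Hoechst-stained nuclei in the migration area. Scoring followed 5 days of exposure of plated hNPC neurospheres differentiating in DMEM/F12 N2 medium at 37C, with compound refreshed at day 3.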
# [6] = IUF_NPC4_neurite_area_120hr: Leibniz Research Institute for Environmental Medicine (IUF) 120-hour Neuronal Morphology Assay for Neurite Area (NPC4) (AID 2284305; active means hit-call score of the fitted dose curve at least 0.9, where 1 is the maximum)
# How it was run: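 Neurite area is read out as the mean pixel area, excluding nuclei, of skeletonized TUBB3-positive neurons imaged after 120 h. Primary human neural progenitor spheres differentiated on poly-D-lysine/laminin with compound present from day 0. Activity was referenced to DMSO controls.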
# [7] = IUF_NPC2-5_cytotoxicity_72hr: Cytotoxicity Assessment at 72 hours in the Leibniz Research Institute for Environmental Medicine (IUF) Neural Progenitor Cell Migration and Differentiation Assay for Cytotoxicity (NPC2-5) (AID 2284306; active means hit-call score of the fitted dose curve at least 0.9, where 1 is the maximum;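 further: LDH release into supernatant measured by resorufin fluorescence marking membrane damage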)
# How it was run: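 Membrane integrity loss was scored from fluorescence (RFU) of resorufin generated by LDH in culture supernatant, 72 h after dosing. Differentiating human progenitor spheres received seven serial compound concentrations alongside a solvent control.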
# [8] = IUF_NPC2-5_cytotoxicity_120hr: Cytotoxicity Assessment at 120 hours in the Leibniz Research Institute for Environmental Medicine (IUF) Neural Progenitor Cell Migration and Differentiation Assay (NPC2-5) (AID 2284307; active means hit-call score of the fitted dose curve at least 0.9, where 1 is the maximum)
# How it was run: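 Membrane-integrity loss measured as LDH activity in medium supernatant via resazurin-to-resorufin fluorescence after 120 h exposure. hNPC spheres from GW 16-19 fetal cortex differentiated on poly-D-lysine/laminin, 37C, medium half-refreshed day 3; seven concentrations, DMSO max 0.1%.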
# [9] = IUF_NPC2-5_cell_number_120hr: Cell Number Assessment at 120 hours in the Leibniz Research Institute for Environmental Medicine (IUF) Neural Progenitor Cell Migration and Differentiation Assay (NPC2-5) (AID 2284308);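 further: count of Hoechst-stained nuclei in migration zone around plated human neural progenitor spheres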
# How it was run: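 Counting of all Hoechst-stained nuclei in the migration area at 120 h, versus DMSO control. Primary hNPC spheres differentiated on poly-D-lysine/laminin in N2 medium at 37C, dosed from day 0 (7 concentrations, DMSO ≤0.1%), half-refed day 3.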
structure (smiles),measurement,setting,value
CCCCCCCCCCCC,AC50,[1],30.1 µM (active)
same,outcome,[1],inactive
CC(=O)Nc1ccc(O)cc1,outcome,[2],inactive
same,outcome,[3],inactive
same,outcome,[4],inactive
same,outcome,[5],inactive
same,outcome,[6],inactive
same,outcome,[7],inactive
same,outcome,[8],inactive
same,outcome,[9],inactive
Oc1c(Cl)cc(Cl)cc1Sc1cc(Cl)cc(Cl)c1O,AC50,[1],24.3 µM (active) and 27.4 µM (active)
CN(Cc1cnc2nc(N)nc(N)c2n1)c1ccc(C(=O)N[C@@H](CCC(=O)O)C(=O)O)cc1,outcome,[1],inactive
Oc1ccc(Cc2ccccc2O)cc1,outcome,[1],inactive
O=C1NS(=O)(=O)c2ccccc21,outcome,[2],inactive
same,outcome,[3],inactive
same,outcome,[4],inactive
same,outcome,[1],inactive
same,outcome,[5],inactive
same,outcome,[6],inactive
same,outcome,[7],inactive
same,outcome,[8],inactive
same,outcome,[9],inactive
O=S(=O)(O)C(F)(F)C(F)(F)C(F)(F)C(F)(F)C(F)(F)C(F)(F)C(F)(F)C(F)(F)C(F)(F)C(F)(F)F,AC50,[1],14.6 µM (active) and 3.91 µM (active)
